Measurements from PubChem BioAssay (NCI).
Compounds without any hit were thinned out: in the full panel of roughly 83,000, 20% have a hit.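 Percent growth is the endpoint: 0 to 100 indicates growth inhibition (40 means 60% inhibition), 0 means no net growth, and negative values indicate cell death.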 A number with no mark means an inactive call. The source made the active and inactive calls. Rule for the calls: active = growth percent below 10; inactive = the rest.

tested on: MDA-MB-468 breast; test: NCI-60 one-dose screen, 48 h (100 = growth as untreated, 0 = no growth, -100 = all killed); conditions: 10 µM unless noted

SMILES | growth
CC(C)(C)c1cc(C(C)(C)C)cc(S(=O)(=O)Nc2cc3ccccc3cc2C(=O)NCCN)c1 | -69.6% (active)
CCCOC(=O)C(O)c1ccccc1 (stereo not given) | 102%
C=C1/C(=C\C=C2/CCC[C@]3(C)[C@@H]([C@H](C)CCCC(C)(C)O)CC[C@@H]23)C[C@@H](OC(=O)CBr)C[C@@H]1O | 72.8%
CN(CCc1ccccc1)C(=S)N(C(=O)c1ccc([N+](=O)[O-])cc1)c1ccc(Cl)cc1 | 37.4%
Cc1ccc(NC(=O)c2[nH]c(SCCN(C)C)nc2-c2ccc(F)cc2)cc1C#Cc1cnc2cccnn12 | 83.1%
COc1ccc(C(=O)c2cc(OC)c3c(c2)OCO3)cc1O | 0.266% (active)
COc1cc2c3c(cccc3c1)C(=O)N(CCN1CCCC1)C2=O | -3.53% (active)
CC(CC(CCC(=O)O)(c1ccccc1)c1ccccc1)N(C)C (stereo not given) | 98.4%
CC(C)(C)C(=O)OCOP(=O)(OCOC(=O)C(C)(C)C)C1CC(O)N(O)C1=O (stereo not given) | 61%
CSc1nnc(-c2cc3c([nH]c4ccccc43)c(-c3cccc(O)c3)n2)n1-c1ccccc1 | 33.4%
NC(=O)c1c(NC(=O)c2ccc3c(c2)OCO3)sc2c1CCC(=O)C2 | -35.3% (active)
CCCCN(CCCC)CC(CN(CC)CC)OC(=O)Nc1ccccc1 (stereo not given) | 90%
Nc1nc(N)c2c(n1)NC(c1sc(Cl)nc1Cl)CC(c1ccccc1)=N2 (stereo not given) | -2.14% (active)
N#Cc1c(-c2ccccc2)cc(-c2ccccc2)n(CCCCC(=O)NO)c1=O | 20%
COc1ccc(/C(=C(\c2ccccc2)[N+](=O)[O-])c2ccc(OCCN3CCCC3)cc2)cc1 | 68.1%
O=C1Nc2ccccc2/C1=C/c1nc2ccccc2c(=O)[nH]1 | 93%
COc1c(C)c2c(c(O)c1C/C=C(\C)CCC(=O)OCCN1CCOCC1)C(=O)OC2 | 32.6%
O=c1[nH]nc(-c2ccccc2)c2sc(NC(=S)Nc3ccc(Cl)cc3)nc12 | 95.6%
COc1ccc(OC)c(/C=C/c2nnc(Nc3ccc(Cl)cc3)o2)c1 | 66%
O=C1/C(=C/c2ccc([N+](=O)[O-])s2)Oc2cc(Cl)ccc21 | -17.8% (active)

SMILES | growth
Nc1ccc(C(=O)Nc2cccc(C(=O)Nc3ccc4c(O)c(N=Nc5ccc(N=Nc6ccc(S(=O)(=O)O)cc6)cc5)c(S(=O)(=O)O)cc4c3)c2)cc1 | 100%
CNCCNc1nc2ccccc2c2c(=O)c3cccc(C)c3sc12 | -14.9% (active)
Fc1ccc([I+]c2ccc(F)cc2)cc1 | 30%
Cc1nc2ccccc2c(/C=C/c2ccccc2)c1C(=O)/C=C/c1ccccc1 | 35.6%
COc1ccc(C2CC(=O)Oc3c(OC)c4c(c(OC)c32)OCO4)cc1 (stereo not given) | 96.9%
COc1cc(/C=C\c2cc(/C=C\c3ccc(O)c(OC)c3)n(C(=O)COc3ccccc3)n2)ccc1O | -1.76% (active)
COc1ccccc1/C=C1\Oc2cc(OCCCN3CCCC3)ccc2C1=O | 85.9%
Cc1ccc(/C=C2\SC(=S)N(CC(=O)NCCCN3CCOCC3)C2=O)cc1 | 94.9%
C[C@]12CC[C@@H]3c4cc(O)c(O)cc4CC[C@H]3[C@@H]1CC[C@@H]2O | 72.1%
Nc1nc2c(ncn2C2OC3COP(=O)(O)OC4C(COP(=O)(O)OC2C3O)OC(n2cnc3c(N)ncnc32)C4O)c(=O)[nH]1 (stereo not given) | 116%
O=C(O)C(c1ccccc1)N1C(=O)CSC1=S (stereo not given) | 101%
COc1ccc(C(=O)N2N=C(c3ccc(Br)cc3)CC2c2cn(-c3ccccc3)nc2-c2ccccc2)cc1 (stereo not given) | 69%
COc1ccc(C(=O)c2cc3c(N)c(C(=O)Nc4cccc5ccccc45)sc3nc2C)cc1 | -0.26% (active)
COc1nc2c(cc1S(=O)(=O)c1ccccc1)CCc1c-2cnn1-c1ccc(Cl)cc1 | 87.6%
O=C1NC(=O)/C(=C\c2ccco2)S1 | 108%
Cn1c2c(c3ccccc31)CCN1C[C@@H]3CCCC[C@H]3C[C@@H]21 | -16.1% (active)
COc1ccc(/C=C2\C=C(c3ccccc3)N(CCc3ccccc3)C2=O)cc1OC | 44%
CC(C)(C)c1cc(-c2nc3ccc(N4CCN(S(C)(=O)=O)CC4)cc3[nH]2)cc(C(C)(C)C)c1O | 96.1%
Clc1ccc2nc(-c3ccc(-c4ccc(/C=N/NC5=NCCN5)cc4)s3)cn2c1 | 96.1%
O=C1c2ccccc2CCC12OC2c1cn(-c2ccccc2)nc1-c1ccc(Cl)cc1 (stereo not given) | 92.5%
